In PubChem BioAssay AID651784 (National Center for Advancing Translational Sciences (NCATS), 2012):
Records with an inconclusive call do not appear. Activity calls are given as the source filed them. The call rests on the fitted dose curve; in most records, active means well fitted inhibition curve with a large enough effect; inconclusive means small, poorly fitted or top-dose-only effect; inactive means no such curve, though single readings can be large or run the other way.
Potency means the concentration at half of the fitted maximal effect.

Assay: Acumen qHTS Assay for Inhibitors of the mTORC1 Signaling Pathway in MEF (Tsc2-/-, p53-/-) Cells: Hit Validation;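 further: phospho-rpS6 Ser235/236 immunofluorescence normalized to propidium iodide cell count; nearly all actives have a fitted effect of over 65% in size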;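 on activity change, negative = inhibition: cells exposed to compound for 24 hours; plate controls were DMSO for no effect and 7.5 nM rapamycin control for full effect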
Settings: Acumen imaging; activity change, negative = inhibition: at 37.3 µM (top of the series)
Work on `NC(=O)c1ccc(-c2nc(-c3ccc4c(c3)OCO4)c(-c3ccccn3)[nH]2)cc1` yielded an activity change, negative = inhibition of -5.7%.
`Cc1cccc(C(=O)Nc2c(C(=O)NCc3ccc(Cl)cc3)sc3nc(C)cc(C)c23)c1` gave an activity change, negative = inhibition of -92.4%.
Work on `CCN1CCN(c2ccc(NS(=O)(=O)c3c(C)nc4sccn4c3=O)cc2Cl)CC1` yielded an activity change, negative = inhibition of -78.4%.
With `COc1ccc(NC(=O)c2c(C)oc3ccc(O)c(CN4CCCC(C)C4)c23)cc1Cl` (stereo unspecified) the Potency was 9.27 µM (active).
`Cc1ccccc1CN1C(=O)C(O)(CC(=O)c2ccccc2)c2cc(Cl)ccc21` (stereo unspecified) gave an activity change, negative = inhibition of -65.2%.
With `CCOc1ccccc1NC(=O)CN1C(=O)C(=O)c2ccccc21` the Potency was 18.5 µM (active).
